According to PubChem BioAssay AID2289 (National Center for Advancing Translational Sciences (NCATS), 2010):
About 3,300 (0.97%) of roughly 340,000 compounds were called active. Not shown: some 9% with an inconclusive outcome. Calls come from the whole dose curve; as a rule, active = well fitted inhibition curve with a large enough effect; inconclusive = small, poorly fitted or top-dose-only effect, or effect the other way; inactive = flat fitted curve, though single readings scatter. The list shows a part of the results.

Test: qHTS Assay for Modulators of miRNAs and/or Inhibitors of miR-21; note: nearly all actives have a fitted effect of over 55% in size
Conditions: HeLa miR-21-FLuc reporter, luciferase luminescence, 48 h; actives lower the signal
Method in brief: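 HeLa cells stably expressing CMV-driven firefly luciferase with a downstream miR-21 binding sequence, endogenously expressing miR-21, were treated with titrations (up to about 40uM final) for 48 hours at 37 degree Celsius. Luciferase luminescence was read after lysis.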
Potency is the fitted concentration of half-maximal effect.

Potency, active:
Cn1c(SCc2ccccc2Cl)nc2ccccc21 3.29 µM
COC(=O)c1ccc(CSC2=NCCS2)cc1 4.65 µM
CN(C)c1ccc(/C=C(\C#N)c2nc3ccccc3c(=O)[nH]2)cc1 0.131 µM
COc1ccc(NC(=O)c2ccccn2)cc1OC 11.7 µM
Cc1nc2ccc(NC(=O)c3cccs3)cc2s1 3.69 µM
CCOC(=O)CCSc1nc(C)c2cc(OC)ccc2n1 8.26 µM
CCOC(=O)c1cc(C(=O)Nc2ccccc2F)nn1C 1.85 µM
Cc1cccc(-c2noc(-c3ccc(Cl)cc3[N+](=O)[O-])n2)c1 1.17 µM
Cc1ccccc1-n1c(C)cc(/C=N/Nc2ccc([N+](=O)[O-])cn2)c1C 3.69 µM
Clc1ccc(-c2nc3ccncc3[nH]2)cc1 7.36 µM
COc1ccc(-c2nc(-c3ccncc3)no2)cc1OC 4.65 µM
OC1CCCN(c2c3c(nc4cc(-c5cccc(F)c5)nn24)CCCC3)C1 (centres undefined) 2.07 µM
CC(C)(C)c1ccc(C(=O)Nc2ccccc2Cl)cc1 0.826 µM
C=CCSc1nnc(-c2ccc([N+](=O)[O-])cc2)o1 6.56 µM
O=C(COc1ccc2c(c1)OCO2)Nc1ccccc1C(F)(F)F 16.5 µM
Cc1nc2ccc(NC(=O)N(C)c3ccccc3)cc2s1 9.27 µM
O=[N+]([O-])c1cccnc1NCCc1c[nH]c2ccccc12 4.14 µM
Cc1ccc(C2=NN(S(C)(=O)=O)C(c3ccc4c(c3)OCO4)C2)cc1 (centres undefined) 0.521 µM
COc1ccccc1NC(=O)COc1ccc2c(c1)OCO2 7.36 µM
O=C(N/N=C/c1ccncc1)c1cccs1 5.21 µM
Cc1nnc(SCc2ccccc2Cl)c2cc3occc3n12 11.7 µM
COc1ccc2nc(-c3ccccc3)cc(OC)c2c1 14.7 µM
CCOC(=O)c1cc(C(=O)Nc2cccc(C)c2)nn1C 1.31 µM
Cn1c(SCc2ccc(C#N)cc2Cl)nc2ccccc21 4.65 µM
C/C(=N/NC(=O)c1ccoc1C)c1cccc(NC(=O)C(F)(F)F)c1 1.65 µM
O=[N+]([O-])c1cccnc1NCCNc1ncc(C(F)(F)F)cc1Cl 2.93 µM
Cc1nc2ccc(C(=O)Nc3ccccc3Cl)cc2s1 3.69 µM
Cc1ccc(/C=N/NC(=O)c2ccoc2C)o1 16.5 µM
COc1ccc(NC(=O)c2coc3ccccc23)cc1OC 9.27 µM
CS(=O)(=O)Nc1ccc(C2=NN(S(C)(=O)=O)C(c3ccc4c(c3)OCO4)C2)cc1 (centres undefined) 4.65 µM
CSc1ccc(/C=N/NC(=O)c2cccs2)cc1 1.31 µM
COc1ccccc1C(=O)OCc1nc(N)nc(Nc2ccccc2C)n1 18.5 µM
Cc1nc2ccc(NC(=O)c3ccc4ccccc4n3)cc2s1 3.69 µM
CCn1c(SCc2ccccc2Cl)nc2ccccc21 13.1 µM
CCOC(=O)c1cc(C(=O)Nc2ccc(C)c(F)c2)nn1C 4.65 µM
COc1ccc(-c2nc(-c3cccnc3)no2)cc1OC 16.5 µM
CC1Cc2ccccc2N1C(=O)COc1ccc2c(c1)OCO2 (centres undefined) 11.7 µM
CCCn1c(C)cc(/C=C(\C#N)C(=O)OCC(=O)Nc2cc(OC)c(OC)c(OC)c2)c1C 16.5 µM
O=C(Nc1ccc(SC(F)(F)F)cc1)c1ccccn1 0.369 µM
CC(=O)Nc1ccc(/C=N/NC(=O)c2cccs2)cc1 5.85 µM
CCOc1ncccc1C(=O)Nc1ccc2nc(C)sc2c1 8.26 µM
CS(=O)(=O)N1N=C(c2ccc(Br)cc2)CC1c1ccc2c(c1)OCO2 (centres undefined) 0.927 µM
N#C/C(=C/c1ccc(O)c(O)c1)c1nc2ccccc2[nH]1 3.29 µM
Cc1nc2ccc(NC(=O)c3cc(Cl)ccn3)cc2s1 0.369 µM
O=[N+]([O-])c1ccc2nc(SCc3cn4ccccc4n3)[nH]c2c1 18.5 µM
CCNC(=S)/N=C(\N)Nc1nc(C)c2cc(C)ccc2n1 5.85 µM
O=C(c1cnn(-c2cccc(F)c2)c1)c1ccccc1O 3.69 µM
Fc1ccc(-c2nnc(Cc3ccc(Cl)cc3)o2)cc1 10.4 µM
COc1ccccc1Nc1ccc(Nc2ccccc2OC)nn1 7.36 µM
C=CCC(CC(O)COCCC)C(=O)NNC(=S)Nc1ccccc1 (centres undefined) 13.1 µM
O=C(N/N=C\C=C\c1ccco1)c1cc(-c2ccc3ccccc3c2)n[nH]1 4.14 µM
CC(=O)C(C)Oc1ccc2c3c(c(=O)oc2c1C)CCCC3 (centres undefined) 16.5 µM
COc1cccc(-c2cc(C(=O)N3C(C)CCCC3C)no2)c1 (centres undefined) 3.29 µM
COc1ccc2cc(-c3ccccc3)ncc2c1 0.369 µM
COc1ccc(NC(=S)Nc2ncccc2C)cc1OC 5.21 µM
COc1ccc(-c2cc3cc(OC)c(OC)cc3c(C)n2)cc1 7.36 µM
C/C(=N/NC(=O)c1ccccc1)c1ccc(NC(=O)C(F)(F)F)cc1 4.65 µM
O=C(N/N=C/c1ccc2c(c1)OCO2)c1cccs1 1.65 µM
CCOC(=O)CCSc1nc(C)c2cc(C)ccc2n1 10.4 µM
C/C(=N/NC(=O)c1ccoc1C)c1cccc(NC(=O)C2CC2)c1 1.65 µM
Cc1occc1C(=O)N/N=C/c1ccc(-c2ccccc2)cc1 0.147 µM
COc1ccc(CNC(=O)CN2C(=O)CC(c3ccc(C)c(C)c3)=Nc3ccccc32)cc1 11.7 µM
COc1ccccc1NC(=O)COc1ccc(CO)cc1Cl 5.85 µM
Cc1ccc(/C=N/N=C/c2ccc(C)s2)s1 0.927 µM
Cc1ccc(/C=N\Nc2cn[nH]c(=O)c2Cl)cc1 14.7 µM
Cc1ccc(OCc2ccc(Br)cc2)c([N+](=O)[O-])n1 2.61 µM
C/C(=N\N=C\c1ccc(N(C)C)cc1)c1cccc([N+](=O)[O-])c1 13.1 µM
O=C(Nc1cccnc1Cl)c1cc(-c2cccc(O)c2)on1 18.5 µM
Nc1ccc2nc(-c3ccc(Cl)cc3)[nH]c2c1 6.56 µM
